What was measured:
Assay in all cases: cross-link between two proteins; affinity purification or IP with mass spectrometry; cross-linking mass spectrometry
[1] = target: Ribosomal RNA-processing protein 15 (UniProt Q06511)
[2] = target: Ribosome biogenesis protein BRX1 (UniProt Q08235)
[3] = target: Ribosome biogenesis protein NSA1 (UniProt P53136)
[4] = target: Ribosome biogenesis protein SSF1 (UniProt P38789)
[5] = target: Ribosome production factor 1 (UniProt P38805)

Chain of Ribosome production factor 1, P38805 (P38805 whole entry): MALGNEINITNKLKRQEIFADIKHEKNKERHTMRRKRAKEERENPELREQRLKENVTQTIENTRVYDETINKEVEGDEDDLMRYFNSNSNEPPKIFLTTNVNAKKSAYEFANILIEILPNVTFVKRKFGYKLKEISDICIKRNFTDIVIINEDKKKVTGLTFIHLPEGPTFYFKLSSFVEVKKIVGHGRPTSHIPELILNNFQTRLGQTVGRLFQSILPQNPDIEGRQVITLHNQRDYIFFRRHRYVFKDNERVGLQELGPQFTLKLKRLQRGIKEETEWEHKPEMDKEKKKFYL
Chain of UniProt Q08235 (Q08235 whole entry): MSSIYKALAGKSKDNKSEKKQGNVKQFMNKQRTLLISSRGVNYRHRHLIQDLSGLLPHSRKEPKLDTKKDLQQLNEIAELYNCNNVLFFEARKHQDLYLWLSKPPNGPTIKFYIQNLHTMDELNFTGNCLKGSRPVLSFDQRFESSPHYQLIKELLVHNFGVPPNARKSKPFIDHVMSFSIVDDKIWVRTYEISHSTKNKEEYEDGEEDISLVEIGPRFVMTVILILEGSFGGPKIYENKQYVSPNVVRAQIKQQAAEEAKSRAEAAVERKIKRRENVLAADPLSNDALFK
Chain of Ribosome biogenesis protein SSF1, P38789 (P38789 whole entry): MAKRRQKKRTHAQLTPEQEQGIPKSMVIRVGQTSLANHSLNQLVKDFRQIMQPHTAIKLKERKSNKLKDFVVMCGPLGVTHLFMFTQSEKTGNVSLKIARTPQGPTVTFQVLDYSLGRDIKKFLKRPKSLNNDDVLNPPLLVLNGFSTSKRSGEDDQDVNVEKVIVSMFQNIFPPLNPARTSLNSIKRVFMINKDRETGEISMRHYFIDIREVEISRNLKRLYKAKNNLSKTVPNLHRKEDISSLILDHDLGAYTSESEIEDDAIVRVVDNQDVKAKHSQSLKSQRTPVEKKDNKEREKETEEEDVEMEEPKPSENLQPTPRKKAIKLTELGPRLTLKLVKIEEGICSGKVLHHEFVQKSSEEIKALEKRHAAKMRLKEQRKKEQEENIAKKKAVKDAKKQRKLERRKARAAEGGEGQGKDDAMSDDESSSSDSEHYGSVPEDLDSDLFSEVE
Chain of UniProt P53136 (P53136 whole entry): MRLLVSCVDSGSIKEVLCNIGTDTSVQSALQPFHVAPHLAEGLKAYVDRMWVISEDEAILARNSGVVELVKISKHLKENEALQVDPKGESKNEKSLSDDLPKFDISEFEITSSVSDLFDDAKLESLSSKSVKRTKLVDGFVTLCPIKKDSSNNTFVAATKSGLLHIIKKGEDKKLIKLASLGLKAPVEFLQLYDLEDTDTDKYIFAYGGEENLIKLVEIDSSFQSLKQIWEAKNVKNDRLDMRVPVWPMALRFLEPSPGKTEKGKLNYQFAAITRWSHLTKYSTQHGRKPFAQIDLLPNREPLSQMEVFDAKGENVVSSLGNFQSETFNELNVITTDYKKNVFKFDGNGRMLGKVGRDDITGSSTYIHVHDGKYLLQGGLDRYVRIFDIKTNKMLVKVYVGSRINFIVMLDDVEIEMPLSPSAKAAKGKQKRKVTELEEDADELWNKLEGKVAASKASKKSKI
Chain of UniProt Q06511 (Q06511 whole entry): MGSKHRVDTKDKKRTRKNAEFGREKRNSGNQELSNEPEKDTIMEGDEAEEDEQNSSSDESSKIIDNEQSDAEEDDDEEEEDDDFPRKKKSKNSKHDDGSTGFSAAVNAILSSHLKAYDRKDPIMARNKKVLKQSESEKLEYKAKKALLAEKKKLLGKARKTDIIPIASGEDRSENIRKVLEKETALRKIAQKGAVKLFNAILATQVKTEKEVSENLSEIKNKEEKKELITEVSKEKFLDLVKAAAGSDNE

“Ribosome biogenesis protein SSF1, P38789” was tested, and the “listed as a hit” value [1] was “yes” and the “listed as a hit” value [2] was “yes”.

With Ribosome production factor 1, P38805 the “listed as a hit” value [3] was “yes”.

With “Large ribosomal subunit protein uL29A, P0CX84” the “listed as a hit” value [4] was “yes”.

For “Large ribosomal subunit protein uL22A, P05740”, the “listed as a hit” value [5] was “yes”.

From PMC6340896
